The structures appear in SMILES notation. Results filed as inconclusive are left out. The source made the active and inactive calls. Unless noted, the call rests on the fitted dose curve; in most records, active means well fitted curve in either direction with a large enough effect (not every such curve was filed as active); inconclusive means small, poorly fitted or top-dose-only effect, or another doubt; inactive means flat fitted curve, though single readings scatter.

Assay [1] has as its target Lysosomal acid glucosylceramidase (Homo sapiens) (UniProt P04062). The assay is described as follows: Glucocerebrosidase-p2 (AID 348; in the data active means potency below about 10 µM; further: potency means the concentration at half of the fitted maximal effect). The conditions noted are these: purified GBA, blue fluorogenic substrate, 40 min. The gist of the method: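 Compounds titrated from 0.6 nM upwards against 0.2 nM enzyme in pH 5.9 citric acid/KH2PO4, taurocholate, tween-20; blue fluorogenic substrate 80 uM, 40 min room temperature, stopped and read Ex 365/Em 440 for AC50.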

Assay [2] in a line: AP1 Signaling Pathway (AID 357).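 Further: ME-180 reporter cells stimulated with EGF at its EC50 level; on the % scale 0 is the no-effect control and ±100 the full control effect.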 The conditions noted are these: ME-180 AP-1-bla reporter, EGF-induced, beta-lactamase ratio, 5 h; at 7.69 µM (top of the series) unless noted. An outline of the steps: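 Titration-series screen for positive or negative modulators of EC50 EGF-induced signaling in ME-180 cells carrying an AP-1-driven beta-lactamase reporter. After 5 hours at 37 degrees Celsius, CCF4 460nm/530nm emission ratio gave %Activity; AC50 values derived.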

The target in assay [3] is Cytochrome P450 1A2 (Homo sapiens) (UniProt P05177). The assay is described as follows: p450-cyp1a2 (AID 410; calls by dose curve; further: potency means the concentration at half of the fitted maximal effect;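 on activity change, negative = inhibition: -100% = full effect of reference inhibitor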). Particulars: recombinant CYP1A2, luciferin-ME demethylation, luminescence; series mostly up to 57 µM. An outline of the steps:
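Luminescent readout of luciferin formed from Luciferin-ME by human CYP1A2; data normalized against complete inhibition by 57 uM furafylline. Enzyme 20nM, substrate 100uM at Km, 100mM KPO4 buffer, 60 min reaction at room temperature.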

A short description of assay [4]: Stat Signaling Pathway (AID 446).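 Further: ME-180 cervical cancer cells given 40 pM IL-6 alongside compound; SIE-controlled beta-lactamase reporter measured as 460/530 nm FRET emission ratio; on the % scale 0 is the no-effect control and ±100 the full control effect.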 The conditions noted are these: ME-180 (cervical carcinoma) SIE beta-lactamase reporter, IL-6 stimulated, 5 h; at 7.69 µM (top of the series) unless noted. The gist of the method: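 IL-6/STAT signaling read in ME-180 cells via an SIE beta-lactamase reporter. Stimulus was 40 pM IL-6 (its AC50) for 5 hrs, so both activation and inhibition register.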
Assay [5] deals with Glucocorticoid receptor (Homo sapiens) (UniProt P04150). The assay is described as follows: GR-EFC Redistribution (AID 451; calls by dose curve; further: potency means the concentration at half of the fitted maximal effect). The conditions noted are these: CHO-K1 GR-EFC translocation, beta-gal luminescence, 2 h. The gist of the method:
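Translocation of GR-ED fusion to nuclear EA restores b-gal, read by luminescence after 1 h room-temperature detection. Engineered CHO-K1 biosensor cells, 1,000/well, exposed 2 h at 37 C to titrations up to 46 uM final.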

In assay [6] the target is Mitogen-activated protein kinase 10 (Mus musculus) (UniProt Q61831). The assay is described as follows: JNK3 AlphaScreen Assay (AID 530).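 Further: kinase came from lysate of stimulated human HepG2 cells; signal reports phosphorylation of biotinylated GST-cJun 1-79 at Ser73 with 10 µM ATP; on the % scale 0 is the no-effect control and ±100 the full control effect.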 Particulars: JNK3 lysate, c-Jun phosphorylation; series mostly up to 57.1 µM. The gist of the method:
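Compound titrations were preincubated 15 minutes at room temperature with substrate, antibody and pre-activated JNK3-containing HepG2 lysate. Reactions were started with 10 uM ATP and stopped with EDTA-containing bead buffer for AlphaScreen detection.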

The target of assay [7] is 3',5'-cyclic-AMP phosphodiesterase 4B (Homo sapiens) (UniProt Q07343). The assay is described as follows: qHTS Assay for Inhibitors of PDE-IV (AID 607; active means well fitted activation curve with a large enough effect in the main read-out, with a control signal flat, not every such curve was filed as active; further: % of control where 0% means no effect). The conditions noted are these: HEK293 ACTOne CNG channel cells, membrane potential fluorescence; series mostly up to 22.9 µM. The gist of the method:
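Live HEK293 cells with a modified cyclic nucleotide-gated (CNG) channel report intracellular cAMP via membrane-potential dye fluorescence (ex 535/em 590 nm). Endogenous PDE-IV was targeted. Compounds were tested at up to 22.9 uM final; RO 20-1724 100 uM served as control.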

Assay [8] deals with Cytochrome P450 2C9 (Homo sapiens) (UniProt P11712). The assay is described as follows: qHTS Assay for Inhibitors and Substrates of Cytochrome P450 2C9 (AID 883; active means well fitted curve in the direction sought with a large enough effect; an effect the other way counts as inactive or inconclusive; further: nearly all actives have a fitted effect of over 60% in size; further: potency means the concentration at half of the fitted maximal effect). Particulars: recombinant CYP2C9, luciferin-H luminescence, 60 min; series mostly up to 57.1 µM. An outline of the steps: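 Inhibition of CYP2C9 is scored as loss of luminescence, with 57uM sulphaphenazole defining 100% inhibition. Substrate Luciferin-H is used at 100uM, equal to its KM; enzyme at 10nM in 25mM KPO4, 60 min at 37C with NADPH regeneration.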
Sequence of Cytochrome P450 2C9 (Homo sapiens) (P11712 whole entry, looked up): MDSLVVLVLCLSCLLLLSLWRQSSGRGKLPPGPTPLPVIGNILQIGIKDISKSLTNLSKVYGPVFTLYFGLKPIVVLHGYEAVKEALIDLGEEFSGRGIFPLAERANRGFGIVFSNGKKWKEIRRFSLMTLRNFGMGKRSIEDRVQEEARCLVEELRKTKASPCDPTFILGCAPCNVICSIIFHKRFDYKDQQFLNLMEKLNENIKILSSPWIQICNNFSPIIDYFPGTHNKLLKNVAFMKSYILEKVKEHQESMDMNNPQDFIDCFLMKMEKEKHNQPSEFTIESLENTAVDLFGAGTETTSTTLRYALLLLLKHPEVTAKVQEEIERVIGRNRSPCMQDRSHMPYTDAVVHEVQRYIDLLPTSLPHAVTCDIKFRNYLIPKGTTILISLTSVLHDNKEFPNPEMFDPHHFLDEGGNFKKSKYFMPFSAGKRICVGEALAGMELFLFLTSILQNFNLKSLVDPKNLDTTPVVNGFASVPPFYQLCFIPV
On the technique in general: qHTS replaces the single test concentration by a dilution series.

The target in assay [9] is Cytochrome P450 3A4 (Homo sapiens) (UniProt P08684). The assay is described as follows: qHTS Assay for Activators of Cytochrome P450 3A4 (AID 885; active means well fitted curve in the direction sought with a large enough effect; an effect the other way counts as inactive or inconclusive; further: nearly all actives have a fitted effect of over 65% in size). The conditions noted are these: recombinant CYP3A4, Luciferin-PPXE luminescence, 60 min; series mostly up to 57.1 µM. An outline of the steps:
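Quantitative HTS format: compounds preincubated with 20nM human CYP3A4 and Luciferin-PPXE substrate at KM, reaction started by NADPH regeneration, stopped after 60 min, luciferase luminescence read 20 min later.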

A short description of assay [10]: qHTS Assay for Lipid Storage Modulators (AID 1519; calls by dose curve). Particulars: Drosophila S3 cells, BODIPY lipid droplet/cell ratio, laser cytometry, cells loaded with oleic acid; for activity change, negative = inhibition: at 57.5 µM (top of the series). The gist of the method: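 Cells seeded at 5,000 per well were treated with compounds over a concentration series and loaded with oleic acid (400 uM, as added). Lipid droplet fluorescence (488 nm excitation, 500-530 nm channel) was read by laser-scanning cytometry and normalized to 20 uM Triacsin C.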

Assay [11] is described as follows: Primary qHTS for small molecule stabilizers of the endoplasmic reticulum resident proteome: Secreted ER Calcium Modulated Protein (SERCaMP) assay (AID 1508630; active means well fitted curve in the direction sought with a large enough effect; an effect the other way counts as inactive or inconclusive; further: on the % scale 0 is the no-effect control and ±100 the full control effect). Particulars: SH-SY5Y GLuc-SERCaMP (Gaussia luciferase released on ER calcium loss) secretion, thapsigargin, luminescence; series mostly up to 38.4 µM. An outline of the steps: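 GLuc-SERCaMP-expressing SH-SY5Y cells, pretreated 16 h with compound, are challenged with thapsigargin to empty ER calcium stores; after 4 h, coelenterazine is added directly to the medium and luminescence is imaged.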

For assay [12], the target named is Glucocorticoid receptor (Homo sapiens) (UniProt P04150). The assay is described as follows: GR-GFP Redistribution (AID 450;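 active means compounds whose dose series gives a full or clear partial fitted curve of increased nuclear translocation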; further: potency means the concentration at half of the fitted maximal effect). The conditions noted are these: U2OS GR-GFP nuclear translocation, laser cytometry, 2 h.
Sequence of Glucocorticoid receptor (Homo sapiens) (P04150 whole entry, looked up, the tested form may be a part): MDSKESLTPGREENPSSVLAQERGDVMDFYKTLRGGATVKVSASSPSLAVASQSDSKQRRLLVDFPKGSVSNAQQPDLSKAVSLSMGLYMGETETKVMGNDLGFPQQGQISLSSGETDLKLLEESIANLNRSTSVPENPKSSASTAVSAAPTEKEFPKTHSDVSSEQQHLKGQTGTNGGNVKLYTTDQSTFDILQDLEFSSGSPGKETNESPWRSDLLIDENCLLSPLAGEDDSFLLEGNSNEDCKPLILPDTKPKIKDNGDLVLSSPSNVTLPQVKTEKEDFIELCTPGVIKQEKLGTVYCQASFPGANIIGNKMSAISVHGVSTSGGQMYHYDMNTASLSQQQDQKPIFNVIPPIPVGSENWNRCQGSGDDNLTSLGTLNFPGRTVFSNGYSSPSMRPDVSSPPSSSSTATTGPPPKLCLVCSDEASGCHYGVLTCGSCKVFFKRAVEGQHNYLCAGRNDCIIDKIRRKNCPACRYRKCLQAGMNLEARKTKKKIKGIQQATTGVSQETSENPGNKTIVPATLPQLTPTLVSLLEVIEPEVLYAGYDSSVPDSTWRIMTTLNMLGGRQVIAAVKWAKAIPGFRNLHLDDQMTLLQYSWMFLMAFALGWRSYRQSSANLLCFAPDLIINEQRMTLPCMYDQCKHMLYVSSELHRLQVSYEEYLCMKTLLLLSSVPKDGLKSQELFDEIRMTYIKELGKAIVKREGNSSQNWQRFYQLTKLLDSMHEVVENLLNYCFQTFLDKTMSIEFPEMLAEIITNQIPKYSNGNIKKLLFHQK
Assay [13] is described as follows: Confirmation and Secondary Assay for Modulators of Hemoglobin Beta Chain Splicing at IVS2 654 locus (AID 910; active means well fitted curve in the direction sought with a large enough effect; an effect the other way counts as inactive or inconclusive;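 further: HeLa cells stably carrying EGFP split by mutant beta-globin IVS2-654 intron; per-well total GFP intensity by laser scanning cytometry after 2-day treatment; % of control where 0% means no effect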). Particulars: HeLa EGFP-654 splicing reporter, GFP fluorescence, 48 h; series mostly up to 38.3 µM. An outline of the steps: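 Readout: per-well total peak green fluorescence (488 nm ex, 500–520 nm em) from objects 5–250 µm, reflecting correct splicing of an EGFP-654 reporter. Compounds were applied for 2 days at 37 °C to overnight-plated HeLa EGFP-654 cells; controls were DMSO and 500 nM IVS2-654 PNA.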

The nature of assay [14]: Confirmation and Secondary Assay for Modulators of Hemoglobin Beta Chain Splicing at IVS2 705 locus (AID 930; active means well fitted curve in the direction sought with a large enough effect; an effect the other way counts as inactive or inconclusive;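 further: HeLa cells stably expressing the EGFP-705 splicing reporter; GFP fluorescence per well restored by corrected splicing of the IVS2-705 intron in EGFP; % of control where 0% means no effect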). Particulars: HeLa EGFP-705 splicing reporter, GFP fluorescence, 48 h; series mostly up to 38.3 µM. An outline of the steps:
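Fluorescence gain (488 nm laser, 500-520 nm PMT) reflects restored correct splicing of a mutant IVS2-705 intron inside EGFP in stably transfected HeLa cells after 2-day compound treatment.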

Assay [15] concerns the target Ubiquitin carboxyl-terminal hydrolase 1 (Homo sapiens) (UniProt O94782). The assay is described as follows: Inhibitors of USP1/UAF1: Pilot qHTS (AID 504865; active means well fitted curve in the direction sought with a large enough effect; an effect the other way counts as inactive or inconclusive;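 further: rhodamine fluorescence freed from ubiquitin-rhodamine substrate followed over time; top concentration of the series differs between compounds; on the % scale 0 is the no-effect control and ±100 the full control effect; nearly all actives have a fitted effect of over 35% in size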). The conditions noted are these: purified USP1/UAF1, Ub-rhodamine cleavage fluorescence; series mostly up to 54.9 µM. An outline of the steps:
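1nM USP1/UAF1 + cpd, 15 min RT; start w/ Ub-Rho 150nM final; kinetic FL 480/540 nm, 6 reads q60 s. Buffer 50mM HEPES pH 7.8, 0.5mM EDTA, 1mM TCEP, 0.01% Tween-20, 0.1 mg/ml BSA.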

[16] abbreviates: measured here: cell count channel max response.
The mark [17] stands for this setting: measured here: lipid channel max response.

Sequence of Cytochrome P450 3A4 (Homo sapiens) (P08684 whole entry, looked up): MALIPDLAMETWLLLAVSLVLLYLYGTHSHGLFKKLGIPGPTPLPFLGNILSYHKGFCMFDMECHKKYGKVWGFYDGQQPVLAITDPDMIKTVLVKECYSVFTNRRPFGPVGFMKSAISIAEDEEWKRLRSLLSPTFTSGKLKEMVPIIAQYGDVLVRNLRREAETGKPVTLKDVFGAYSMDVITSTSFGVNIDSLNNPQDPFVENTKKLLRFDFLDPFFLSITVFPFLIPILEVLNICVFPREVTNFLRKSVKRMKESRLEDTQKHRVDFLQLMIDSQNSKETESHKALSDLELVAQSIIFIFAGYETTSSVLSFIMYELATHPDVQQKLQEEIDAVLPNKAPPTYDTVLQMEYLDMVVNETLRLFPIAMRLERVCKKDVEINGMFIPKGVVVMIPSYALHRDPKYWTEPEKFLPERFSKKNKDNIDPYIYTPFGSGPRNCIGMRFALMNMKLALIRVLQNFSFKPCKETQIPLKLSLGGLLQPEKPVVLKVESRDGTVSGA
Sequence of Cytochrome P450 1A2 (Homo sapiens) (P05177 whole entry, looked up): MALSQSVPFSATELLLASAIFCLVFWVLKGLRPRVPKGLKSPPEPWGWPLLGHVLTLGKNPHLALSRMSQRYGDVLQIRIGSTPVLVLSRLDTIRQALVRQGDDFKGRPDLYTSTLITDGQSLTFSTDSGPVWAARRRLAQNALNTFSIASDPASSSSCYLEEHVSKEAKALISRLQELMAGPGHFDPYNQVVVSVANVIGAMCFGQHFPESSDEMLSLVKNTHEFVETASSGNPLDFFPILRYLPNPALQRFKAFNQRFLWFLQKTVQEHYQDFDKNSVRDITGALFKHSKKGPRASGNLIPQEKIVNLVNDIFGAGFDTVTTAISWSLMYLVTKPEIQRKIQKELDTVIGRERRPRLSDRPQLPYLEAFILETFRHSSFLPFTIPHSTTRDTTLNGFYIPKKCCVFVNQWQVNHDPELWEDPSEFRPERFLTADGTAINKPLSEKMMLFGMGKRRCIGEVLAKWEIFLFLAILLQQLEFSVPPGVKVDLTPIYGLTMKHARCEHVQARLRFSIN
Sequence of Lysosomal acid glucosylceramidase (Homo sapiens) (P04062 whole entry, looked up): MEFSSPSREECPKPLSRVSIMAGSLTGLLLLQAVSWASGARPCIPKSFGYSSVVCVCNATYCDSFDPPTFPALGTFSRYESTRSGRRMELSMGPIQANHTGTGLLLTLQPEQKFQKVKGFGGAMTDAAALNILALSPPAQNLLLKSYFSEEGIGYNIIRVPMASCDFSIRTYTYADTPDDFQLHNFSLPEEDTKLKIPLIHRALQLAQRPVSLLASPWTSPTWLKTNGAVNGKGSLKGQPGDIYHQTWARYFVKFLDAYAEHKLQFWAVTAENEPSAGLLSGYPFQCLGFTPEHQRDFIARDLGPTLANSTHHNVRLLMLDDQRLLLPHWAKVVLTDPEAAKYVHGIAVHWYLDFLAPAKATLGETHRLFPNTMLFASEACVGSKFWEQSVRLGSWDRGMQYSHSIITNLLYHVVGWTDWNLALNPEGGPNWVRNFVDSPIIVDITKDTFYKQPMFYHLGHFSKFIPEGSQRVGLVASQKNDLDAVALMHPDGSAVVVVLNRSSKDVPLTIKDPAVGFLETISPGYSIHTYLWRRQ
Sequence of 3',5'-cyclic-AMP phosphodiesterase 4B (Homo sapiens) (Q07343 whole entry, looked up): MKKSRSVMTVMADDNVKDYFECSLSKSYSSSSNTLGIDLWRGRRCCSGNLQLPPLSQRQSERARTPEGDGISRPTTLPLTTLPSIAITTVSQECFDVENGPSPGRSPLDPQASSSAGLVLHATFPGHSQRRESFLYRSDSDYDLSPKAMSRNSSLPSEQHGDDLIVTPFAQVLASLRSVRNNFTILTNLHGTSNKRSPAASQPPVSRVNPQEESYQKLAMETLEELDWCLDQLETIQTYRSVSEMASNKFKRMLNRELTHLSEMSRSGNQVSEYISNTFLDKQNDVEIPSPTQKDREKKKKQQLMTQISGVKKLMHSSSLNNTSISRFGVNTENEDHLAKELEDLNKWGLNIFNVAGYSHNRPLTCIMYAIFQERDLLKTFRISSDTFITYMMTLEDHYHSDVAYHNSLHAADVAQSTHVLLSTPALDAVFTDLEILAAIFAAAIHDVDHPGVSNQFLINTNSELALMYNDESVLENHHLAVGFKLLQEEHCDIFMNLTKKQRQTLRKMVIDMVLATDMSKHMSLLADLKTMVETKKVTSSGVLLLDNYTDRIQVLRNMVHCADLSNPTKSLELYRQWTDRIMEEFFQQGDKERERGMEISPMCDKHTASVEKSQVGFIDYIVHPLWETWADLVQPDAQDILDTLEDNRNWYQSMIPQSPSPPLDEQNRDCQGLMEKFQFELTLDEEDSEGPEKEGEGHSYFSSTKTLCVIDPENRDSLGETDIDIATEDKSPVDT
Sequence of Ubiquitin carboxyl-terminal hydrolase 1 (Homo sapiens) (O94782 whole entry, looked up): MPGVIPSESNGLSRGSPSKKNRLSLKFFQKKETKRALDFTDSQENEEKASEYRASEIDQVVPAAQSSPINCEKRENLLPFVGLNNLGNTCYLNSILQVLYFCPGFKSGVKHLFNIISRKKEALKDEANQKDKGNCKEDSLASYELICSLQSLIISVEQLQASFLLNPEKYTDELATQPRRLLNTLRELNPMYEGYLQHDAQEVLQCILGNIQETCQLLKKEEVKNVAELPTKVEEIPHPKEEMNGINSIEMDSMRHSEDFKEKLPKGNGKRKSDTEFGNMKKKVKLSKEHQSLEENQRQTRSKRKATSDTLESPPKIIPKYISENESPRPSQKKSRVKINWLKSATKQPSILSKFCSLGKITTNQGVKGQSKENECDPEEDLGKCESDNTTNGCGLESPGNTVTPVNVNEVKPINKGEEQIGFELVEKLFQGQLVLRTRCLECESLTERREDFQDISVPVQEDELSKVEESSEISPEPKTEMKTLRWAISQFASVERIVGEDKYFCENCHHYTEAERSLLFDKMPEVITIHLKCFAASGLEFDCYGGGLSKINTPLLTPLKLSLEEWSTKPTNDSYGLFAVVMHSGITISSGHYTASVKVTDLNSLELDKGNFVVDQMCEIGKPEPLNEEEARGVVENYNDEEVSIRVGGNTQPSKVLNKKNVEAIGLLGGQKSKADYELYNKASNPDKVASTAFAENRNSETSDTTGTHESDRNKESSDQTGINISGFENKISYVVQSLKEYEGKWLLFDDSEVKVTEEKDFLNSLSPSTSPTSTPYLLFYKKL

As to `O=C(Nc1cccc(F)c1)N1CC2(CCN(C(=O)c3cc(C(F)(F)F)cc(C(F)(F)F)c3)CC2)C1`, the Potency in [1] is > 11.4 µM (inactive); in assay [5] it was > 46 µM (inactive). Moreover, the activity change, negative = inhibition was -25.3% (inactive) in [2] and 7.3% (inactive) in assay [10]. Also, the Potency result in assay [3], in [6], in assay [7], in [8] and in assay [9] was “inactive” each time. Further, the activity, negative = inhibition in [4] is -22% (inactive). Also, the figures for the max response in [10] (setting [16]) and in assay [10] (setting [17]) were 16.9% and 27.5%, respectively. Besides, the result in assay [11] was inactive.

On to `COCC(=O)N1CCC2(CC1)CCN(c1cccc(-c3ccccc3)c1)CC2`, for which the Potency in [1] was > 11.4 µM (inactive); in [3], 5.01 µM (active); in assay [5], > 46 µM (inactive). In addition, the activity change, negative = inhibition was -4.83% (inactive) in [2] and -0.758% (inactive) in [10]. Further, in assay [4], the activity, negative = inhibition was -8.32% (inactive). For the same molecule, the Potency result in assay [6] and in assay [7] was “inactive” in each case. For the same molecule, the max response in assay [10] (setting [16]) was -9.9%; in assay [10] (setting [17]), -7.13%. The outcome in assay [11] was inactive.

Turning to `O=C(c1cccc(F)c1)N1CCC2(CCN(Cc3ccncc3)CC2)CC1`, the Potency in [1] was > 11.4 µM (inactive); in [3] it was 12.6 µM (active); in assay [5], > 46 µM (inactive); in [8], 2.51 µM (active). The activity change, negative = inhibition in assay [2] was -25.9% (inactive); in [10] it was 2.27% (inactive). For the same molecule, the activity, negative = inhibition in [4] is -0.6% (inactive). Besides, the Potency entry in assay [6], in assay [7] and in [9] was “inactive” each time. Further, the max response turned out to be 4.86% in assay [10] (setting [16]) and 11.8% in assay [10] (setting [17]). Besides, the outcome in assay [11] was inactive.

For the molecule `O=C(c1cccc(F)c1)N1CCC2(CCCN(Cc3ccccc3)C2)CC1`, the values for the Potency in [1] and in assay [5] were > 11.4 µM (inactive) and > 46 µM (inactive), respectively. The activity change, negative = inhibition in assay [2] is 1.11% (inactive); in assay [10], -8.15% (inactive). Moreover, the Potency result in assay [3], in assay [6] and in assay [7] was “inactive” each time. Moreover, the activity, negative = inhibition in [4] was -5.98% (inactive). The max response in [10] (setting [16]) turned out to be 20.2%; in [10] (setting [17]), 12%. Also, the outcome in assay [11] was inactive.

Take `COc1ccccc1CNc1nc(-c2ccccc2CN(C)C)nc2ccccc12`: the Potency in assay [1] was > 11.4 µM (inactive); in assay [3] it was 0.794 µM (active); in [12], > 46 µM (inactive); in [5], > 46 µM (inactive). In addition, the values for the activity change, negative = inhibition in assay [2] and in assay [10] were 16.7% (inactive) and 3.53% (inactive), respectively. For the same molecule, the activity, negative = inhibition in [4] is -12.4% (inactive). Also, the Potency result in assay [6], in [9], in assay [13] and in assay [15] was “inactive” each time. Further, the result in [14] and in assay [11] was inactive. Further, the max response was -19.9% in [10] (setting [16]) and -15.9% in assay [10] (setting [17]).

On to `Cc1noc(C)c1C(=O)N1CCC2(CCCN(Cc3ccc(C#N)cc3)C2)CC1`, for which the values for the Potency in assay [1] and in assay [5] were > 11.4 µM (inactive) and > 46 µM (inactive), respectively. Further, the activity change, negative = inhibition in assay [2] was 4.42% (inactive); in [10], 6.31% (inactive). Moreover, the Potency entry in [3], in assay [6] and in assay [7] was “inactive” throughout. Also, in [4], the activity, negative = inhibition was 3.17% (inactive). Besides, the max response in assay [10] (setting [16]) worked out at 22.7%; in [10] (setting [17]), 33.4%. The outcome in [11] was inactive.

Take `COC(=O)N1CCC2(CC1)CN(c1ccncc1)C2`: the results for the Potency in [1] and in assay [5] were > 11.4 µM (inactive) and > 46 µM (inactive), respectively. Besides, the activity change, negative = inhibition in assay [2] is 1.61% (inactive); in assay [10], 3.84% (inactive). Moreover, the Potency result in [3], in [6] and in assay [7] was “inactive” in each case. Further, the activity, negative = inhibition in assay [4] was -7.68% (inactive). For the same molecule, the max response in assay [10] (setting [16]) came to 7.79%; in assay [10] (setting [17]), 12.9%. Besides, the result in assay [11] was inactive.
